Assay [1] concerns Human papillomavirus type 1a protein E7 (residues 44-93). The experiment in a line: small molecules binding HPV E7 44-93 – biochemical, small-molecule microarray, residues 44-93, 635 nm fluorescence, primary screen (AID 1108).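 Also: E7 fragment applied at 1 µg/mL in TBST for 1 h at 4 C; score combines spot fluorescence with its signal to noise ratio.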 Particulars: fluorescence 635 nm, higher = more signal.
Assay [2] is described as follows: hepatitis C replication reporter changes, two-sided – Huh7 cells, luciferase reporter, HCV replication inhibitor project, primary screen (AID 1109).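 Also: huh7 hepatoma cells harbouring a luciferase neomycin HCV replicon reporter; luciferase luminescence as measure of HCV replicon replication; test concentration not given here.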 Particulars: Huh7 HCV replicon luciferase reporter, 48 h; higher = more signal. (In general: Reporter assays use an easily measured gene product as a stand-in for the process of interest.)
Assay [3] has as its target Left-right determination factor 2 (Homo sapiens) (UniProt O00292). Kind of assay: small molecules binding LEFTY2 protein – biochemical, small-molecule microarray, 635 nm fluorescence scan, primary screen (AID 1110). To be noted: higher = more signal.
Assay [4] addresses Calmodulin-1 (Homo sapiens) (UniProt P0DP23). Kind of assay: small molecules binding calmodulin-1 with EGTA – biochemical, small-molecule microarray, Cy5-labelled CALM1, profiling panel (AID 1111).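 Also: labelled calmodulin applied in Tris saline Tween buffer holding calcium plus EGTA and DTT.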 Particulars: Cy5-CALM1 binding fluorescence, higher = more signal.
Assay [5] shares this target. The experiment in a line: small molecules binding Ca-loaded calmodulin-1 – biochemical, small-molecule microarray, Cy5-labelled CALM1, plus calcium, artefact control for SMM control-protein annotation, profiling panel (AID 1112).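 Also: score merges spot fluorescence with signal to noise from triplicate slides.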 Particulars: Cy5-CALM1 binding fluorescence, higher = more signal.
Assay [6] is described as follows: probe aWnt5a binding to arrayed compounds – biochemical, biotinylated probe, 635/667 nm fluorescence, primary screen (AID 1113).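 Also: score merges 667 nm fluorescence intensity with signal-to-noise per printed feature.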 Particulars: small-molecule microarray, higher = more signal.
The nature of assay [7]: probe aShh binding to arrayed compounds – biochemical, biotinylated probe, 635/667 nm fluorescence, primary screen (AID 1114).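 Also: probe is biotin-labelled aShh protein from a stem cell growth factor screen; measures binding of labelled protein to compounds printed on the slide; score merges feature fluorescence at 667 nm with signal-to-noise.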 Particulars: small-molecule microarray, higher = more signal.
Assay [8] is described as follows: probe aNog binding to arrayed compounds – biochemical, biotinylated probe, 635/667 nm fluorescence, primary screen (AID 1115).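 Also: probe is biotinylated aNog protein used at 0.15 µg/mL for 1 h at 4 C; z-score combines 667 nm fluorescence of each spot with its signal to noise.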 Particulars: small-molecule microarray, higher = more signal.
In assay [9] the target is Torsin-1A-interacting protein 1 (Homo sapiens) (UniProt Q5JTV8). Kind of assay: compound microarray binding of lysate hLAP1 – cell lysate, small-molecule microarray, COS7 lysate, 635/667 nm fluorescence, primary screen (AID 1116). To be noted: 635 nm fluorescence, higher = more signal.
Assay [10] concerns the target Alpha-bungarotoxin (Bungarus multicinctus) (UniProt P60615). Kind of assay: compounds binding labelled alpha-BTX control protein – biochemical, small-molecule microarray, Alexa647 label, 635/667 nm fluorescence, artefact control for SMM control protein annotation, profiling panel (AID 1117). Particulars: alpha-BTX-A647 binding fluorescence, higher = more signal.
In the next assay the target is Albumin (Bos taurus) (UniProt P02769). Kind of assay: compounds binding labelled BSA control protein – biochemical, small-molecule microarray, Alexa647 label, 635/667 nm fluorescence, artefact control for SMM control protein annotation, profiling panel (AID 1118).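 Also: score merges 667 nm emission intensity and signal-to-noise per printed compound spot.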 To be noted: BSA-A647 binding, fluorescence 635 nm, higher = more signal.
The nature of assay [11]: probe aXIP binding to arrayed compounds – biochemical, NeuroSMM set, 635/667 nm fluorescence, primary screen (AID 1119).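 Also: probe is the protein aXip251-270 applied at 1 µg/mL to compound-printed slides; binding of probe to printed compounds measured as 667 nm fluorescence plus signal to noise.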 To be noted: small-molecule microarray, higher = more signal, called active from +8 up or from −8 down.
Assay [12] is described as follows: probe aNOTCH3 binding on compound microarray – biochemical, small-molecule microarray, 635/667 nm fluorescence, primary screen (AID 1120).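 Also: probe is a biotin-tagged antibody raised against NOTCH3 rather than NOTCH3 protein; score merges spot fluorescence near 667 nm with spot signal to noise.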 To be noted: higher = more signal.
Assay [13] is described as follows: probe aNOTCH2 binding on compound microarray – biochemical, small-molecule microarray, 635/667 nm fluorescence, primary screen (AID 1121).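 Also: score merges feature fluorescence read at 667 nm with its signal to noise.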 Particulars: higher = more signal.
The target of assay [14] is Carbonic anhydrase 2 (Homo sapiens) (UniProt P00918). The experiment in a line: compounds binding carbonic anhydrase 2 – biochemical, small-molecule microarray, Alexa647-labelled CAII, profiling panel (AID 1122). To be noted: CAII-A647 binding fluorescence, higher = more signal.
Assay [15] in a line: COS7 lysate on small-molecule microarray, probe aHis, 635 nm (AID 1123).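 Also: z-score combines 667nm fluorescence intensity with signal-to-noise per printed compound spot.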 Particulars: COS7 cell lysate, fluorescence, higher = more signal.
The nature of assay [16]: probe aLAP1 signal on lysate-treated microarray – cell lysate, small-molecule microarray, COS7 lysate, primary screen (AID 1124).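 Also: lysate comes from COS7 cells expressing LAP1 and is applied at 0.3 µg/mL; score merges spot fluorescence near 667 nm with signal-to-noise over triplicate slides.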 Particulars: probe aLAP1, fluorescence, higher = more signal.
A further assay concerns Sam68 (KHDRBS1). The experiment in a line: compounds binding KHDRBS1 protein – biochemical, small-molecule microarray, 635 nm fluorescence, primary screen (AID 1125).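 Also: score merges 667 nm channel intensity with signal to noise over triplicate slides.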 To be noted: higher = more signal.
The subject of assay [17] is Chordin-like protein 2 (CHRDL2). Kind of assay: compounds binding chordin-like 2 – biochemical, small-molecule microarray, 635 nm fluorescence, primary screen (AID 1126).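 Also: printed compound slides probed with Chrdl2 protein at 4 µg/mL for 1 h at 4 C; score merges 667 nm emission intensity with signal to noise over three replicate slides.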 To be noted: fluorescence 635 nm, higher = more signal.
Assay [18] addresses Concanavalin-A (Canavalia ensiformis) (UniProt P02866). Kind of assay: compounds binding concanavalin A lectin – biochemical, small-molecule microarray, Alexa647 label, 635 nm, artefact control for SMM control protein annotation, primary screen (AID 1127).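 Also: z combines 667 nm emission intensity with signal-to-noise across three replicate slides.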 Particulars: ConA-A647 binding fluorescence, higher = more signal.

Calls of active or inactive are those of the source.

Chain of Albumin (Bos taurus) (P02769 whole entry, looked up): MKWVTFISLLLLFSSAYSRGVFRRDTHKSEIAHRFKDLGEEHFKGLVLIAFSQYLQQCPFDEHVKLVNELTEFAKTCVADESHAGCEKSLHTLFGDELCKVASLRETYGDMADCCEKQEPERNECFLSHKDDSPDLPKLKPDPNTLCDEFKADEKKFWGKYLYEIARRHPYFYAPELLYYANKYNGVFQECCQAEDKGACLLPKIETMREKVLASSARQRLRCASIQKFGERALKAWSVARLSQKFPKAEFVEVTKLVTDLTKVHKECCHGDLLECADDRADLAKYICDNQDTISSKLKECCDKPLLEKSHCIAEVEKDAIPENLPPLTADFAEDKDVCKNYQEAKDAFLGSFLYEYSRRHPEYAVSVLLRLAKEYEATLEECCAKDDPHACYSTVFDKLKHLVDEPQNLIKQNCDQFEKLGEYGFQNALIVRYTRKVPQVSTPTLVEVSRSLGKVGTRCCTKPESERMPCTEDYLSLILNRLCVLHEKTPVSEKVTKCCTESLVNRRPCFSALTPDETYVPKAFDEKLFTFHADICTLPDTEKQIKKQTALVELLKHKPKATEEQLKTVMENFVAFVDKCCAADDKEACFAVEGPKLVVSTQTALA
Chain of Torsin-1A-interacting protein 1 (Homo sapiens) (Q5JTV8 whole entry, looked up): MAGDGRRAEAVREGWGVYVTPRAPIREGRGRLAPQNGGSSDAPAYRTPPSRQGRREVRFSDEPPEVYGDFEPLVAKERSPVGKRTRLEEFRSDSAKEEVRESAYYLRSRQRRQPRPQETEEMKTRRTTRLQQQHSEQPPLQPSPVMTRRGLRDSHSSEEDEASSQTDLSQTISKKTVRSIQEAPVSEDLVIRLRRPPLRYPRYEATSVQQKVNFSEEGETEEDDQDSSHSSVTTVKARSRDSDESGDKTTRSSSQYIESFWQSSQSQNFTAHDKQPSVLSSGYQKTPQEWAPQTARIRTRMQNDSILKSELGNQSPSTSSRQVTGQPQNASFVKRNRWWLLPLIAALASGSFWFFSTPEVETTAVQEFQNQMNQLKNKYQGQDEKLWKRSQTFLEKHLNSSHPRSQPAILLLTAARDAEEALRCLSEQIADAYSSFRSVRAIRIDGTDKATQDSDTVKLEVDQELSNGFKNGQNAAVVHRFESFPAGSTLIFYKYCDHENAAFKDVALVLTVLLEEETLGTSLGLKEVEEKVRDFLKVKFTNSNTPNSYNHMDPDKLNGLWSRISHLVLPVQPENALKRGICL
Chain of Concanavalin-A (Canavalia ensiformis) (P02866 whole entry, looked up): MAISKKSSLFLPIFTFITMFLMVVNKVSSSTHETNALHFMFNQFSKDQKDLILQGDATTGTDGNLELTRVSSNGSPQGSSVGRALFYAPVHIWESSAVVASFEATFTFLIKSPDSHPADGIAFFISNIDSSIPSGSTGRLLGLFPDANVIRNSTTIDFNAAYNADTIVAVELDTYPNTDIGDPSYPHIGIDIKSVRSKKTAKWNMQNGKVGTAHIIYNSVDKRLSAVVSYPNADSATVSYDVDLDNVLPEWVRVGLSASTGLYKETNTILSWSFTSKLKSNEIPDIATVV
Chain of Left-right determination factor 2 (Homo sapiens) (O00292 whole entry, looked up): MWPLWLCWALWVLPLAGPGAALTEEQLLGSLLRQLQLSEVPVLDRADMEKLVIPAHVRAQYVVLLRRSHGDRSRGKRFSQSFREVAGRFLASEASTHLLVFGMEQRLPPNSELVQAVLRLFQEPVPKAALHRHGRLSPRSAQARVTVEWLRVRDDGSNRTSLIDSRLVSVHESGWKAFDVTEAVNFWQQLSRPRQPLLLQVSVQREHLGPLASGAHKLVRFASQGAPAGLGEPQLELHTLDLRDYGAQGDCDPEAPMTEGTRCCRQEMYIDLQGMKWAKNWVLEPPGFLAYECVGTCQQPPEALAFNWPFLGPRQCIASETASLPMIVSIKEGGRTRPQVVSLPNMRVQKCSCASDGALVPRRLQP
Chain of Alpha-bungarotoxin (Bungarus multicinctus) (P60615 whole entry, looked up): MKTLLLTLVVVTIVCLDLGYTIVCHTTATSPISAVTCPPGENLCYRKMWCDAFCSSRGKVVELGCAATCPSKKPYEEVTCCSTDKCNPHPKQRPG

With `CC[C@@H]1C=C(C(=O)O)[C@H](c2ccco2)N1S(=O)(=O)c1ccc(C)cc1`, the composite z-score in [1] is -0.11; in [3], -0.0532; in assay [4], -0.256; in assay [5], -0.841; in assay [6] it was -0.0529; in [7], -0.0146. For the same compound, the composite z-score in assay [8] is 0.0051; in assay [9], 0.018; in [10], 0.396; with Albumin (Bos taurus) it was -0.179; in [12], -0.128; in [13], -0.108. For the same compound, the composite z-score is 0.689 in assay [14]; 0.059 in assay [15]; 0.591 in assay [16]; 0.125 in the assay on Sam68 (KHDRBS1); 0.209 in [17]; -1.29 in [18]. Besides, in assay [2], the z-score was -1.22. Further, the composite Z-score in assay [11] is 0.33 (inactive).
For `COCCOC(=O)N1C(=O)[C@@]2(c3cc(C#CC4=CCCCC4)ccc31)[C@H](C(=O)Nc1nc3ccccc3s1)[C@H]1C(=O)O[C@H](c3ccccc3)[C@H](c3ccccc3)N1[C@@H]2c1ccc(OCCO)cc1`, the composite z-score was 1.05 in [1]; 0.269 in [3]; 0.792 in assay [4]; -0.171 in assay [5]; -0.0685 in assay [6]; -0.196 in assay [7]. Moreover, the composite z-score in assay [8] was -0.337; in assay [9] it was 0.47; in [10], 0.387; with Albumin (Bos taurus), 0.1; in assay [12], 0.0286; in [13], -0.148. The composite z-score came to 0.0924 in assay [14]; 0.417 in assay [15]; 0.338 in [16]; 1.16 in the assay on Sam68 (KHDRBS1); 0.984 in assay [17]; 1.03 in assay [18]. Further, the z-score in assay [2] was -1.09. For the same compound, in assay [11], the composite Z-score is -0.114 (inactive).
`CC(C)C[C@@H]1NC(=O)[C@H]2C[C@@H](C(=O)NCCCCCCN(C)C)[C@@H](c3ccc(O)cc3)N2C1=O`: the composite z-score in assay [1] was 1.09; in [3] it was 1.06; in [4], -0.631; in [5], -1.19; in assay [6] it was -0.0337; in assay [7], 0.207. Also, the composite z-score in assay [8] was -0.284; in assay [9] it was 1.03; in assay [10], 0.419; in the assay with Albumin (Bos taurus), -0.581; in assay [12], 0.0293; in assay [13] it was -0.112. The composite z-score in assay [14] was 0.479; in assay [15], 2.03; in assay [16] it was 0.588; in the assay with Sam68 (KHDRBS1), 1.32; in assay [17], 1.29; in assay [18], 1.17. In assay [2], this compound showed a z-score of 0.414. Further, the composite Z-score in assay [11] was 0.531 (inactive).
As for `C=CCOC(=O)[C@H]1[C@@H]2C(=O)O[C@@H](c3ccccc3)[C@@H](c3ccccc3)N2[C@@H](c2ccc(OCCOC(=O)[C@H]3C[C@H]4C(=O)N[C@@H](CC(C)C)C(=O)N4[C@H]3c3ccc(O)cc3)cc2)[C@]12C(=O)Nc1ccc(I)cc12`, the composite z-score in assay [1] is 1.41; in assay [3], 0.644; in assay [4] it was 0.321; in [5], -0.388; in assay [6], 0.0597; in [7], 0.0469. Moreover, the composite z-score was 0.13 in [8]; 1.78 in assay [9]; 1.82 in assay [10]; -0.262 with Albumin (Bos taurus); 0.17 in [12]; -0.117 in assay [13]. The composite z-score was found to be 0.597 in assay [14]; 1.77 in assay [15]; 0.818 in assay [16]; 1.28 in the assay with Sam68 (KHDRBS1); 1.37 in [17]; 1.16 in [18]. Moreover, the z-score in [2] is -0.86. Also, in assay [11], the composite Z-score is 0.672 (inactive).
With `O=C1O[C@H](c2ccccc2)[C@H](c2ccccc2)N2[C@H]1[C@@H](C(=O)O)[C@]1(C(=O)Nc3ccc(C#CCCO)cc31)[C@H]2c1ccc(O)cc1`, the composite z-score is -0.038 in assay [1]; -0.603 in [3]; 0.415 in assay [4]; 0.869 in assay [5]; 0.0044 in assay [6]; -0.0324 in [7]. Besides, the composite z-score in [8] is 1.08; in assay [9] it was 0.846; in [10], 0.0639; with Albumin (Bos taurus), 0.279; in assay [12], -0.0014; in assay [13], -0.0467. In addition, the composite z-score in assay [14] is 0.501; in assay [15], 0.651; in assay [16] it was 0.514; with Sam68 (KHDRBS1), 0.0673; in [17], -0.823; in assay [18] it was -0.161. The compound further gave a z-score in [2] of 0.101. Also, in assay [11], the composite Z-score is 0.0575 (inactive).

Source of the values: PubChem BioAssay.
